Autofluor counter: compound fluorescence in toxin protease inhibitor counterscreen; fluorescence intensity (no concentration beside the values); 360,000 compounds, 3.1% hits; compound autofluorescence counterscreen, microsphere flow cytometry; stronger effect = higher value; in the data active = fluorescence intensity above about 16000; inconclusive = no clear call, values can overlap the other calls
MazEF act: activators of E. coli MazEF toxin-antitoxin RNase; P0AE70; FAM/BHQ RNA-DNA oligo cleavage fluorescence, 5 h; activation, % at 20 µM; 350,000 compounds, 0.32% hits; in the data active = activation above about 50%
Target sequence (P0AE70 whole entry, looked up): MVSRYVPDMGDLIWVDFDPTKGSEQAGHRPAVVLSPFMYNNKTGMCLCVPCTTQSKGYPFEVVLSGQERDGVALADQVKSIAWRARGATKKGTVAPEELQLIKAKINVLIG
Anthrax LF prot: inhibitors of Bacillus anthracis lethal factor protease; P15917; multiplex microsphere protease cleavage assay, LF; inhibition, % at 10 µM; 360,000 compounds, 0.12% hits; AID 588501
BoNT F protease: inhibitors of Botulinum neurotoxin F light chain protease; Multiplex microsphere protease cleavage assay, flow cytometry; inhibition, % at 10 µM; 360,000 compounds, 0.22% hits; AID 588497; in the data active = inhibition above about 35%, passing the limit was not always enough; inconclusive = no clear call, values can overlap the other calls
VHR inh abs: blocks human VHR1 dual specificity phosphatase; P51452; recombinant VHR phosphatase, pNPP absorbance; inhibition, % at 13.3 µM; 290,000 compounds, 0.52% hits; AID 1654; in the data active = inhibition above about 50%
Target sequence (P51452 whole entry, looked up): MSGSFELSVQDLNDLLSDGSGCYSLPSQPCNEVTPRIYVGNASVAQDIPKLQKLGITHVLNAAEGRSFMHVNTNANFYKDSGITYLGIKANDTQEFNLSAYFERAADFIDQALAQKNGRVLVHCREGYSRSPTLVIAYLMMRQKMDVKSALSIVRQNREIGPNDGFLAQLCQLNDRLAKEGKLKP
BoNT-A LC inh2: blocks Botulinum neurotoxin A light chain protease. multiplex microsphere protease substrate cleavage, flow cytometry. inhibition, % at 10 µM. 360,000 compounds, 0.17% hits
Each line names hits and unclear results; the compound was inactive in the other large screens. This is a sample that favours compounds with a hit; in the whole collection about 4.1% have one here. Cut-off read from the data, not from the text of the source, unless noted: active = inhibition above about 30%; inconclusive = no clear call, values can overlap the other calls; inactive = below that.

CCOC(=O)COn1c(=O)c(-c2ccc(OC)cc2)[n+]([O-])c2ccccc21	none (no result: VHR inh abs)
C=CCn1c(SCc2csc(C)n2)nc2sc3c(c2c1=O)CCCCC3	Autofluor counter 21298
Cc1ccsc1/C=N/N=C/c1sccc1C	none
Cc1c(/C=N/NC(N)=O)c2ccccn2c1C(=O)c1ccc(F)cc1	none
CCC(C)c1ccccc1NC(=S)Nc1cccnc1 (stereo not drawn)	none
CCn1c(/C=C/N(C(C)=O)c2ccccc2)[n+](CC)c2ccc(Cl)cc21	none
COc1c(C(=O)Nc2ccc(Cc3ccncc3)cc2)ccc2ccccc12	none
CC(=O)Nc1ccc(NC(=O)c2ccco2)cc1	Autofluor counter 22348
Cc1nnc(SCC(=O)N2CCC(C(N)=O)CC2)s1	none
Oc1ccccc1N1CCN(CC(O)COC2CCCc3ccccc32)CC1 (stereo not drawn)	none
COc1cc(C)c(Br)cc1S(=O)(=O)NCc1cccs1	VHR inh abs 54
CCOc1ccc(CC(=O)Nc2nccs2)cc1	none
COc1ccc(-c2ccc(SCC(=O)NCc3ccco3)nn2)cc1	Autofluor counter 24470
C=CCn1c(SCc2ccccc2C#N)nnc1-c1ccccc1O	Autofluor counter 21434
CC(OC(=O)Cn1cnc2c1c(=O)n(C)c(=O)n2C)C(=O)c1ccccc1 (stereo not drawn)	none (no result: VHR inh abs)
COc1cccc(-c2ccc(SCC(=O)NC3CCCCC3)nn2)c1	none
O=c1ccc2c(-c3ccccc3)c3ccc(O)cc3oc-2c1	Anthrax LF prot 56, BoNT F protease 88 (no result: MazEF act)
Cc1ccc(NC(=O)N(Cc2cccnc2)Cc2ccco2)cc1C	Autofluor counter 23168
C=CCn1c(SCc2ccc(C#N)cc2)nnc1-c1cccc(OC)c1	none
COCCNCCCCOc1c(Cl)cc(C)cc1Br	Autofluor counter 20464
Cc1nn(C)c2nc(-c3cccs3)cc(C(F)(F)F)c12	none
Cc1ccc2[nH]c3c(=O)n(CCCN4CCOCC4)cnc3c2c1	none
COc1ccc(C(O)c2nc(-c3ccccc3C)cs2)cc1 (stereo not drawn)	none (no result: MazEF act, VHR inh abs)
O=C(c1ccccc1)N1N=C(C(F)(F)F)CC1(O)c1ccccc1 (stereo not drawn)	Anthrax LF prot 38.5
CCCn1c(N)c(Sc2ccc([N+](=O)[O-])cc2)c(=O)n(CCC)c1=O	none
FC(F)(F)c1ccccc1Cc1c(-c2cccc(Br)c2)nc2c3ccccc3ccn12	none (no result: MazEF act, VHR inh abs)
COc1ccc(C2C(C(=O)Nc3cccnc3)=C(C)Nc3nc(-c4cccs4)nn32)cc1 (stereo not drawn)	Autofluor counter 21944
CCCCC1(C(=O)OC)NC(c2ccc(O)cc2)C2C(=O)N(c3ccccc3)C(=O)C21 (stereo not drawn)	BoNT F protease inconclusive
CC1CCC2(CC1)NC(=O)N(CC(=O)NCc1ccc(Cl)cc1)C2=O (stereo not drawn)	none (no result: VHR inh abs)
Cc1ccc(-c2ccccc2NC(=O)CS(=O)CC(=O)Nc2ccc(C)c(Cl)c2)o1 (stereo not drawn)	MazEF act 385.2
COc1cc(/C=C/C(=O)CC(=O)/C=C/c2ccc(O)c(OC)c2)ccc1O	BoNT-A LC inh2 30.8
COC(=O)Cc1c(C)nc2nc(-c3ccc(OC)cc3)[nH]n2c1=O	Autofluor counter 22942
CN(CC(=O)Nc1ccc(F)c(F)c1F)C(=O)CC1CCCCC1	none (no result: VHR inh abs)
O=C(N/N=C/c1cccnc1)c1ccc(NC(=O)C(c2ccccc2)c2ccccc2)cc1	MazEF act 61
COC(=O)c1ccc(/C=C(\C#N)c2nc3ccccc3s2)cc1	none
COc1ccc(S(=O)(=O)N2CCCOC2CNC(=O)C(=O)NCCO)cc1 (stereo not drawn)	none (no result: VHR inh abs)
COc1ccccc1N(CC(=O)NCCc1ccccc1)C(=O)CCC(=O)Nc1cc(C)ccn1	none
CCC(=O)NCc1c(Cl)cccc1-n1cccc1	Autofluor counter 19934
CCOC(=O)/C=c1\s/c(=C\c2c(OC)ccc3ccccc23)c(=O)n1CC(=O)NCC1CCCO1 (stereo not drawn)	Autofluor counter 16857, MazEF act active
O=C(NC1CCCCC1)c1[nH]c(C(F)(F)F)nc1-c1ccccc1	none (no result: MazEF act, VHR inh abs)
O=C(CCNC(=O)c1ccc(Br)cc1)NCc1ccco1	Autofluor counter inconclusive (no result: VHR inh abs)
O=C(Nc1cccc(F)c1)C1CCN(C(=O)c2ccc(Br)cc2)CC1	Autofluor counter 23473
COc1ccc(S(=O)(=O)N2CCOCC2)cc1NC(=O)CSc1ccccc1	none
Cc1ccc(/C(N)=N/OC(=O)CCC2CCCCC2)cc1	Autofluor counter 16562
O=C(CSc1nc(C2CC2)nc2ccccc12)N1CCCCC1	none
CCC(C)NC(=O)c1ccc(CNS(=O)(=O)c2ccc3c(c2)C(C)(C)C(=O)N3C)cc1 (stereo not drawn)	MazEF act 107
NC(=O)CCCCC(=O)OCCCc1cccs1	Autofluor counter 16230
O=C(Cc1ccc(-c2ccccc2)cc1)NCc1ccccc1	none
Cc1cccc(N2C(=O)C(O)=C(C(=O)c3cccs3)C2c2ccc(F)cc2)n1 (stereo not drawn)	none
Cc1ccc(C)c(OCC(=O)Nc2ccc(N3CCOCC3)cc2N2CCOCC2)c1	none (no result: VHR inh abs)
Cc1ccc(S(=O)(=O)N(CC(=O)N2CCC(C)CC2)c2cccc(C)c2)cc1	Autofluor counter 20718
COc1cc(C(=O)NCCC(=O)NCCCN2CCCCC2)cc(OC)c1OC	Autofluor counter 25617
O=C1CCN(Cc2ccccc2)C(=O)N1	none (no result: VHR inh abs)
O=C(Nc1ccc2ccccc2c1)c1cn(-c2ccccc2)nc1-c1cccs1	Autofluor counter 16591
O=C1N=C(N2CCOCC2)S/C1=C\c1ccc(-c2ccccc2Cl)o1	MazEF act 61
Cc1nn(CC(=O)NCCCN2CCC(N3CCCCC3)CC2)c(=O)c2cc(-c3ccccc3)nn12	none
Cc1cnc(NC(=O)C2CCCO2)s1 (stereo not drawn)	Autofluor counter 16597, BoNT-A LC inh2 inconclusive
COc1cc2cccc(OC)c(=O)c2c(O)c1OC	none
C[C@@H]1CN([C@@H](C)CO)C(=O)CCCn2cc(nn2)CO[C@H]1CN(C)S(=O)(=O)c1ccc(C#N)cc1	none (no result: VHR inh abs)
COc1cccc(/C=C/c2ccccn2)c1O	Autofluor counter 24116
Cc1cc(C(=O)NNC(=S)NCC2CCCO2)cs1 (stereo not drawn)	Autofluor counter 19574
CCOC(=O)c1ccc(NC(=O)C23CCC(C)(C(=O)O2)C3(C)C)cc1 (stereo not drawn)	Autofluor counter 16270
Cc1cc(NC(=O)CCC(=O)N2CCC3(CC2)OCCO3)no1	Autofluor counter 23557
COc1ccc(C(=O)c2c[nH]c(C(=O)NCCCn3ccnc3)c2)cc1	none
CCCCn1c(O)c(C(CC)=Nc2ccc(OC)cc2OC)c(=O)[nH]c1=O	none
O=S1(=O)CCC(N2CCOCC2)C1 (stereo not drawn)	Autofluor counter 23902, BoNT-A LC inh2 inconclusive
O=C(Nn1c(O)c(C=C2N=c3ccccc3=N2)sc1=S)c1ccc(Cl)cc1	Anthrax LF prot 70, BoNT F protease 58, BoNT-A LC inh2 inconclusive
Cc1ccc(SCC(=O)OCC(=O)NC(C)c2ccc(Br)cc2)cc1 (stereo not drawn)	VHR inh abs 57
Cc1ccc(C(=O)Nc2ccncc2)cc1S(=O)(=O)N1CCCCC1	none (no result: VHR inh abs)
CCc1ccc(CN(C)Cc2c(C(=O)N3CCOCC3)nc3c(C)cccn23)nc1	none (no result: VHR inh abs)
Cc1cc2c(cc1C)N[C@]1(C[C@H]3CCCC(=O)N4CC[C@@H](C1)[C@@H]34)C(=NC(C)(C)CC(C)(C)C)N2	none (no result: VHR inh abs)
COc1cccc(/C=C/c2ccc3cccc(O)c3n2)c1OC	BoNT F protease inconclusive
